# Assay results published in PubChem BioAssay (NCI).
# Several values for one entry are separate records, joined by “and”; a condition that tells them apart may be missing. Identical values can stand only once. Compounds without any hit were thinned out: in the full panel of roughly 79,000, 15% have a hit. Unmarked numbers belong to inactive results. Activity calls are given as the source filed them. No stated cut-off is given here; in the data, active means growth inhibition above about 70%; inactive means the rest.
# Experiments:
# [1] = NCI Yeast Anticancer Drug Screen. Data for the rad50 strain (AID 155);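 further: 0% = growth of vehicle-only cultures of the same strain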; conditions: S. cerevisiae rad50 strain growth inhibition, active compounds read high; at 50.0 µM unless noted
# How it was run: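 Vehicle-treated cultures provide the reference for the growth inhibition reported for compound-exposed, repair-deficient yeast.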
# [2] = NCI Yeast Anticancer Drug Screen. Data for the mec2-1 strain (AID 157); conditions: S. cerevisiae mec2-1 strain, active compounds read high; at 50.0 µM unless noted
# How it was run: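 Vehicle-treated cultures served as reference for growth inhibition of compound-exposed mec2-1 yeast.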
# [3] = NCI Yeast Anticancer Drug Screen. Data for the sgs1 mgt1 strain (AID 161);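 further: 0% = growth of cultures given vehicle only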; conditions: S. cerevisiae sgs1 mgt1 strain, active compounds read high; at 50.0 µM unless noted
# How it was run: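 Inhibition of yeast growth, normalised to vehicle-treated controls, is reported for a strain bearing genetic alterations in DNA damage repair.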
# [4] = NCI Yeast Anticancer Drug Screen. Data for the cln2 rad14 strain (AID 165);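 further: 0% = growth equal to vehicle treated cultures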; conditions: S. cerevisiae cln2 rad14 strain, active compounds read high; at 50.0 µM unless noted
# How it was run: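 Each compound was tested on cln2 rad14 yeast. Inhibition of growth was calculated against vehicle-exposed controls.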
# [5] = NCI Yeast Anticancer Drug Screen. Data for the bub3 strain (AID 167); conditions: S. cerevisiae bub3 mutant strain, active compounds read high; at 50.0 µM unless noted
# How it was run: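 Mutant yeast screening strain plus compound; vehicle-treated cultures serve as the 0% inhibition reference.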
# [6] = NCI Yeast Anticancer Drug Screen. Data for the mlh1 rad18 strain (AID 175); conditions: S. cerevisiae mlh1 rad18 strain growth inhibition, active compounds read high; at 50.0 µM unless noted
# How it was run: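 Vehicle-treated cultures served as the reference for growth inhibition in a yeast strain carrying DNA damage repair alterations exposed to each compound.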
SMILES,growth inhibition [1],growth inhibition [2],growth inhibition [3],growth inhibition [4],growth inhibition [5],growth inhibition [6]
Cc1ccc(O)c(Cl)c1C,6.4%,-28.1%,-6.7%,7.4%,-26.3%,5.1%
O=C(c1ccccc1)C(F)S(=O)(=O)O (stereo unspecified),-5.7%,-7.75%,-9.05%,-25.8%,6.2%,16.9%
O=C(CCl)NNC1=Nc2ccc(Cl)cc2SC1,-2.2%,-3.65%,8.55%,0.6%,5.8%,11.2%
Cn1c2ccccc2c(=O)c2[nH]c3ccccc3c21,77.1% (active),78.5% (active),84.2% (active),63.5%,83.3% (active),76.8% (active)
CC1CCCCN1P(c1ccccc1)N1CCCCC1C (stereo unspecified),28.5%,16.9%,18.5%,24.1%,35%,22.7%
C/C=C/Cc1n[nH]c(=O)c2c(C)[nH]nc12,-13%,-13.4%,-9.55%,-13.8%,-5.85%,-17.9%
CCOc1ccccc1Nc1ccc(N)cc1S(=O)(=O)O,9.45%,0.85%,-31.5%,-6.2%,1.35%,-8.05%
O=C(c1ccc([N+](=O)[O-])cc1)N(Cc1ccccc1)Cc1ccccc1 (tested in a mixture with another compound),-7%,15.7%,-12.7%,-10.9%,26.8%,9.5%
CCc1cccc(CC)c1NC(=O)OCCN(CC)CC,-3.8%,-16.9%,10.4%,16.8%,11.6%,4.15%
Clc1cccc(Cl)c1C1SCc2nc3cc4ccccc4cc3n21 (stereo unspecified),-1.8%,-12.1%,24.9%,-0.55%,14%,14%
N#Cc1c(-c2ccc(Cl)cc2)c(-c2ccc(Cl)cc2)nn(CCOC(=O)CCC(=O)OCCn2nc(-c3ccc(Cl)cc3)c(-c3ccc(Cl)cc3)c(C#N)c2=O)c1=O,-11.7%,8.95%,5.5%,-24.4%,4.75%,26.4%
CN(C)c1ccc(Cc2ccc(N(C)C)cc2N)cc1,-0.85%,2.2%,2.75%,10.1%,-25.2%,-4.05%
CCO/C=C(\C)CC1([N+](=O)[O-])C(=O)c2ccccc2C1=O,7.95%,-4.75%,16.1%,-3.75%,11.5%,15.8%
Cn1c(-c2csc(-c3ccc(Cl)cc3)n2)n[nH]c1=S,5.65%,12.8%,11.6%,8.3%,6.35%,-36.1%
O=C1c2sc(-c3ccc(Cl)cc3)cc2-n2cccc21,9.3%,15.4%,2.15%,2.5%,-9.2%,26.2%
CSC1=NC(C(N)=O)C(N)N1C (stereo unspecified),-3.1%,-16.4%,6.3%,17.4%,1.35%,12%
O=C(CCC(=O)Nc1ccccc1C(F)(F)F)N/N=C1\C(=N\NC(=O)CCC(=O)Nc2ccccc2C(F)(F)F)C(c2ccc3c(c2)OCO3)Oc2ccccc21 (stereo unspecified),19.4%,3.4%,1.15%,-11%,-5.05%,4.55%
CCN(CC)CCNc1c(OC)c(OC)cc2nccnc12,9.85%,9.7%,30.9%,2.85%,0.2%,-1.75%
CCCCCCCCCC(OCC)OCC,-25.1%,-15.2%,-11.6%,-6.35%,-31.4%,-25.6%
CC[N+]1(CC)CC[N+]2(CC1)CC[N+]1(CC[N+](CC)(CC)CC1)CC2,-16.9%,-3.4%,12.1%,-26.6%,1.7%,2.7%
C=CCOC(=O)c1ccccc1,11.3%,6.5%,2.55%,11.4%,-9.55%,-16.6%

SMILES,growth inhibition [1],growth inhibition [2],growth inhibition [3],growth inhibition [4],growth inhibition [5],growth inhibition [6]
CC1Sc2ccccc2-c2[nH]c3ccccc3c21 (stereo unspecified),32.8%,49%,16%,5%,31.7%,66.1%
CC(C)N(C(=O)C12C3C4C1C1C2C3C41C(=O)N(C(C)C)C(C)C)C(C)C (stereo unspecified),-1.85%,-9.2%,-12.9%,-1%,8.45%,-26.5%
CCCCCCCCCCCCNCCC(=O)O,25%,-19%,42.1%,14.6%,50.5%,36.5%
CCOC(=O)c1sc(N)nc1N1CCCC1,1.65%,-23.9%,-9.65%,10.1%,7%,-2.25%
CCOC(=O)Cc1nc2nn(Cc3ccccc3)cc2c(=O)[nH]1,-48.8%,-63.9%,-7%,0.65%,-10.9%,-19.8%
O=CNc1cccnc1C1OCCO1,4.85%,5.85%,2%,-13.3%,-4.75%,7.65%
N#CC1C(=O)C(=O)N(c2ccccc2)C1=O (stereo unspecified),-6.1%,-6.85%,-24.7%,3.15%,-1.85%,-6.25%
CCCC(=O)NC1CCCCC1,-22.2%,8.05%,-26.9%,26.5%,-24.1%,-23.1%
CC(=O)OC(C(=O)NNC(=O)OC(C)(C)C)c1ccccc1 (stereo unspecified),-35.6%,-49.4%,-38%,-19.4%,-13.4%,-29.2%
CC(=O)Oc1c(I)cc(Cc2nc(C)oc2C)cc1I,-41.1%,-1.15%,6.5%,1%,6.8%,-4.8%
Cc1cc(Cl)ccc1NC(=O)Oc1ccc(C#N)cc1,-13.8%,-18.4%,-25.2%,-10.6%,-17.1%,-19.4%
Nc1ccc(NC(=O)Nc2ccccc2)cc1,5.65%,-19.2%,-0.7%,-32.4%,-22.3%,-15.1%
CCOC(=O)C1C(=O)CC(C)(O)C(C(=O)OCC)C1c1ccc(OC)cc1 (stereo unspecified),-27.4%,2.55%,8.65%,-5.95%,-2%,21.8%
O=C1CCCN(c2ccccc2)N1,24.4%,24.6%,3.3%,5.1%,31.9%,-3.8%
Cc1ccc(NC(=O)CCS)cc1,-1.75%,-25.9%,9.5%,2.1%,-13.2%,15.9%
OCC1OC(OC2C(CO)OC(O)C(O)C2O)C(O)C(O)C1O (stereo unspecified),19.1%,14.9%,13.9%,13.3%,20.1%,13.7%
O=S(=O)(O)c1ccc2c(ccc3ccccc32)c1,-18.4% and -3.8%,-0.25% and -18.4%,-2.9% and -14.2%,-0.9% and 21.6%,1.35% and 28.1%,5.7% and -23.1%
COc1cccc(C2SCC(=O)N2c2ccc(-n3c(-c4ccccc4)nc4ccccc4c3=O)cc2)c1OC (stereo unspecified),11.9%,26.4%,0.9%,-9.7%,22.4%,26.9%
CS(=O)(=O)c1ccc(/C(=N/N)c2ccccc2)cc1,1.65%,9.65%,9.2%,28.2%,13.5%,17.4%
CCC(=O)OC(CCC1CCCO1)CCC1CCCO1 (stereo unspecified),11.5%,12.2%,3.75%,12.4%,22.9%,-3.55%
